The list is not random: actives were taken first. Their share in the collection is about 21%.
SARS PLP yeast: inhibitors of SARS-CoV papain-like protease in yeast; hit rate 0.19% among 330,000; S. cerevisiae expressing SARS-CoV PLpro, growth rescue; Potency, µM (highest dose often 32.9 µM), inactives show top-dose activity, positive = growth rescue, most hits filed as activators; calls by dose curve; further: potency means the concentration at half of the fitted maximal effect; 0% is about no effect; nearly all actives have a fitted effect of over 55% in size
Pf growth 96h: inhibits malaria parasite growth, 96 h | P. falciparum luciferase reporter growth, 96 h | Potency, µM (top dose mostly 28.7 µM), for inactives: top-dose activity change, negative = inhibition, hits mostly inhibitors | hit rate 6.9% among 320,000 | AID 504834; further: potency means the concentration at half of the fitted maximal effect; on the % scale 0 is the no-effect control and ±100 the full control effect
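Plates of compound plus infected erythrocytes (2% hematocrit, 0.05% parasitemia final) incubate 96 hours, 37 C, 5% CO2. Detection reagent added; reduced luminescence from the parasites' luciferase reporter flags inhibition.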
Shiga inhibitor: inhibitors of Shiga toxin in Vero cells | hit rate 9.2% among 290,000 | Vero cells, Shiga toxin protein synthesis inhibition reporter | inhibition, % at 38.7 µM; in the data active means inhibition mostly above about 28%, no sharp cut-off; inactive means mostly below about 43%; further: 0% is about no effect
Pf growth 48h: P. falciparum growth inhibition at 48 hours (one generation); hit rate 5.9% among 310,000; P. falciparum luciferase growth in erythrocytes, 48 h; Potency, µM (series often up to 28.7 µM), for inactives: at the highest dose activity change, negative = inhibition, usual class: inhibitors; AID 504832; further: potency means the concentration at half of the fitted maximal effect; on the % scale 0 is the no-effect control and ±100 the full control effect
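Erythrocytes infected with P. falciparum carrying an integrated firefly luciferase reporter (2% hematocrit, 0.1% parasitemia final) were exposed to compounds in RPMI 1640 with 0.5% Albumax at 37 C, 5% CO2. Growth inhibition was scored as reduced luminescence.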
NS1 function inh: influenza NS1 inhibition. Potency, µM (top dose mostly 46.1 µM), for the others: at the top dose activity, positive = more growth. hit rate 0.4% among 270,000. AID 2326; calls by dose curve; further: potency means the concentration at half of the fitted maximal effect; actives are rising curves; nearly all actives have a fitted effect of over 50% in size
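In this qHTS, NS1 from influenza A is expressed in budding yeast, where it slows growth. Cells are switched from glucose to 2% galactose medium (pH 6.0, -URA), treated with compound, and growth recovery is read at OD600.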
CHX counter: affects cycloheximide protein synthesis inhibition readout, counter-screen | cell reporter, cycloheximide protein synthesis inhibition counterscreen | hit rate 12% among 300,000 | max response, %; in the data active means max response mostly above about 13%, no sharp cut-off; inactive means mostly below about 14%; further: read at 38.3 µM for the half of the compounds with a filed dose; 0% is about no effect
* = called active by the depositor; i = inactive; u = inconclusive; x = no result shown; [ ] = dose if it differs, or a comment. Unless noted, the call rests on the fitted dose curve; in most records, active means well fitted inhibition curve with a large enough effect; inconclusive means small, poorly fitted or top-dose-only effect, or another doubt; inactive means no such curve, though single readings can be large or run the other way.

SMILES	SARS PLP yeast	Pf growth 96h	Shiga inhibitor	Pf growth 48h	NS1 function inh	CHX counter
CCc1nnc(N2C(=N)SCC2=O)s1	0%	u	-15	u	-4%	-1
Cc1cc2ncc(C(=O)Nc3ccsc3C(=O)O)c(C)n2n1	0%	175%	20	i	x	18*
CCCN(CCC)CCCNC(=S)Nc1ccc2nc(N3CCN(C)CC3)cc(C)c2c1	-5%	u	-3	-54%	-8%	-3
O=c1cc(CSc2ccccn2)c2ccccc2[nH]1	-1%	9.3µM*	13	7%	5%	2
c1ccc2nc(-c3ccc4c(c3)OCO4)ccc2c1	-11%	240%	71*	292%	-3%	55*
COc1ccc(/C=N/NC(=O)c2ccccc2Cl)cc1CSc1nc2ccccc2s1	-14%	-25%	16	x	14%	0
CC(C)(C)C(=O)N1CCN(c2nc3ccc(Br)cc3s2)CC1	u	27%	31*	31%	-10%	23*
COc1ccc(C(=O)N[C@H](C(=O)OCC(=O)NC(=O)c2cccn2C)C(C)C)cc1	-13%	17%	15	-1%	-13%	15*
O=C(N/N=C\c1cccc(Cl)c1)c1n[nH]c2c1CCCC2	17%	35%	78*	104%	11%	59*
CC(C)C(CCNCc1ccccn1)c1ccc(Cl)cc1 (stereo not drawn)	-1%	u	3	u	0%	-3
Cc1c(C)n(C)c2ccc(C(=O)N3CCN(c4ccccc4)CC3)cc12	-34%	u	11	10%	-8%	-4
COc1ccc(C(=O)Nc2cccc(C(=O)O)c2)cc1S(=O)(=O)N1CCCC1	4%	1%	-9	119%	3%	-3
O=C(CCc1ccccc1)NCCc1ccc(F)cc1	1%	-4%	29	9%	0%	27*
CCCCC1=NN(C(=O)c2cocc2C)C(O)(C(F)(F)F)C1 (stereo not drawn)	-21%	-11%	32*	-22%	6%	20*
CSCC[C@H](NC(=O)[C@H](CC(C)C)NC(=O)[C@@H]1CCCN1C(=O)[C@H](Cc1ccccc1)NC(=O)[C@H](Cc1ccccc1)NC(=O)[C@@H]1CCC(=O)N1)C(N)=O	x	x	-4	x	x	-2
O=C(NCCC1=CCCCC1)c1cc(COc2c(F)cccc2F)on1	-1%	-10%	18	4%	-6%	8
CCOc1cccc(C(=O)Nc2ccc3oc(-c4cccnc4)nc3c2)c1	7%	u	2	u	-2%	1
C/C(=N\NC(=O)CSc1nnc(C)s1)c1ccc(Cl)cc1	-10%	u	2	-5%	-4%	-2
Cc1cc(C(=O)N/N=C/c2cccnc2)c(C)o1	-2%	-16%	8	39%	4%	16*
COCCn1c(SCC(=O)c2ccc3c(c2)OCCO3)nnc1-c1ccoc1C	6%	x	105*	u	-7%	111*
Cc1cccc(N2CCN(C(=O)c3cccc(S(=O)(=O)N4CCCCC4)c3)CC2)c1C	0%	x	x	x	x	x
O=C(O)c1cc(N/N=C/c2cccs2)ccc1Cl	0%	135%	95*	122%	7%	49*
Cc1ccc(NC(=O)c2ccc3c(c2)CCN3S(C)(=O)=O)cc1C	-11%	0%	31*	59%	3%	29*
CCOc1cccc(C(=O)NC2CCCCC2)c1	4%	12%	101*	83%	-8%	30*
COc1ccc(S[C@@H](CCN2CC[C@H](C)CCC2=O)c2ccccc2)cc1	-1%	u	x	8.3µM*	x	x
SMILES	SARS PLP yeast	Pf growth 96h	Shiga inhibitor	Pf growth 48h	NS1 function inh	CHX counter
O=C(COC(=O)c1cc(=O)[nH]c(=O)[nH]1)Nc1cccc(S(=O)(=O)N2CCCCC2)c1	1%	u	-2	7%	x	-2
O=c1nc2sc3ccccc3n2c(=O)n1-c1cccc(Cl)c1	8%	x	37	92%	0%	19
NS(=O)(=O)c1ccc(O)c(NC(=O)c2ccc([N+](=O)[O-])cc2)c1	0%	u	68	-54%	3%	22*
CC1CCCN(C(=O)CN2C(=O)CSc3ccc(S(=O)(=O)N4CCOCC4)cc32)C1 (stereo not drawn)	u	2%	2	-17%	1%	8
COc1cc(OC)cc(C(=O)NC2=NCCS2)c1	-8%	22%	29	x	-8%	25
COc1cccc(NC(=S)N2C3CCCC2CC(NC(=O)C2CC2)C3)c1 (stereo not drawn)	-1%	3%	12	12%	-3%	7
O=C1/C(=N/n2cnnc2)c2ccccc2N1Cc1ccccc1	-27%	9.3µM*	-5	-11%	-114%	-2
CCOC(=O)c1ccc(NC(=O)CCC2COc3ccccc3O2)cc1 (stereo not drawn)	-13%	u	-12	0%	-46%	-1
O=C1CNC(=O)N1	-3%	u	-6	11%	6%	-3
O=c1[nH]c(N/N=C\c2ccc3c(c2)OCO3)nc2ccccc12	-1%	-29%	54*	-76%	8%	53*
O=[N+]([O-])c1ccc(N2CCN(c3ccccc3)CC2)cc1	-7%	-19%	-8	34%	-1%	2
Cc1nnc(NC(=O)CSc2nnc(NC(=O)C(C)(C)C)s2)s1	-1%	-8%	-5	-51%[1.15 µM]	1%	-9
Cc1ccc(-c2cnco2)cc1	1%	14%	-4	36%	-1%	8
COc1ccc(C(=O)Nc2ccccc2C(=O)Nc2cccc(C)n2)cc1	-3%	59%	28*	27%	7%	9.8*
COc1cc(Cl)cc(/C=C/c2ccc3cccc(O)c3n2)c1OC	1%	4%	11	x	0%	6
Clc1c(CSc2nc3ccccc3o2)nc2sccn12	-16%	0%	152*	72%	-58%	30*
COc1ccc(C(=O)NCc2cnn(C)c2C)cc1OC1CCN(C(C)C)CC1	-4%	u	-10	15%	3%	-2
Cc1nc(/C=C\C(=O)O)c2cc(C)oc2n1	-1%	27%	-14	2%	x	0
Cc1cccc(SCC(=O)Nc2ccc3c(c2)OCCO3)c1	1%	95%	102*	8%	-46%	39*
COc1ccccc1N1CCN(C(c2cc3ccc(C)cc3[nH]c2=O)c2nnnn2C2CCCC2)CC1 (stereo not drawn)	-16%	-19%	4	1.9µM*	2%	-3
O=C(NCCC1=CCCCC1)C1CCN(S(=O)(=O)c2ccccc2C(F)(F)F)CC1	2%	u	x	10µM*	x	x
Cc1nn2c(NCCCN3CCOCC3)c3c(nc2c1-c1ccccc1)CCC3	-3%	-28%	-7	u	-5%	-2
COc1ccc(CC(=O)N(C)CC(=O)Nc2cccc(F)c2)cc1S(=O)(=O)N1CCOCC1	-5%	-9%	-10	0%	2%	1
COC(=O)c1ccc(OC(=O)c2ccc(OC)c(OC)c2)c(OC)c1	0%	15%	-23	-6%	-10%	-8
O=C(/C=C/Nc1ccc(S(=O)(=O)Nc2ncccn2)cc1)c1cccs1	0%	49%	55*	41%	5%	25*
CCc1ccc(-c2cc(C)no2)cc1S(=O)(=O)Nc1ccc(C)cn1	-4%	13µM*	-6	0%	-8%	-8
CC1Cc2ccccc2N1C(=O)COC(=O)CNC(=O)c1ccc(Br)o1 (stereo not drawn)	1%	x	-16	8%	-13%	0
